Measured values taken from PubChem BioAssay (Tox21).
Values joined by “and” are separate entries in the source; they are usually repeats but may differ in a detail not shown here. Equal values may be shown once. Results filed as inconclusive are left out. Active and inactive are the calls of the source. Unless noted, calls come from the whole dose curve; as a rule, active = well fitted curve in the direction sought with a large enough effect in the repeat runs; inconclusive = weak or mixed curves; inactive = no such curve, though single readings can be large; an effect the other way counts as inactive or inconclusive.

How the values were obtained:
[1] = molecular target: Thyrotropin receptor (Homo sapiens) (UniProt P16473); test: qHTS assay to identify small molecule agonists of the thyroid stimulating hormone receptor (TSHR) signaling pathway (AID 1224843; calls by dose curve; note: nearly all actives have a fitted effect of over 45% in size)
Sequence of Thyrotropin receptor (Homo sapiens) (P16473 whole entry, looked up): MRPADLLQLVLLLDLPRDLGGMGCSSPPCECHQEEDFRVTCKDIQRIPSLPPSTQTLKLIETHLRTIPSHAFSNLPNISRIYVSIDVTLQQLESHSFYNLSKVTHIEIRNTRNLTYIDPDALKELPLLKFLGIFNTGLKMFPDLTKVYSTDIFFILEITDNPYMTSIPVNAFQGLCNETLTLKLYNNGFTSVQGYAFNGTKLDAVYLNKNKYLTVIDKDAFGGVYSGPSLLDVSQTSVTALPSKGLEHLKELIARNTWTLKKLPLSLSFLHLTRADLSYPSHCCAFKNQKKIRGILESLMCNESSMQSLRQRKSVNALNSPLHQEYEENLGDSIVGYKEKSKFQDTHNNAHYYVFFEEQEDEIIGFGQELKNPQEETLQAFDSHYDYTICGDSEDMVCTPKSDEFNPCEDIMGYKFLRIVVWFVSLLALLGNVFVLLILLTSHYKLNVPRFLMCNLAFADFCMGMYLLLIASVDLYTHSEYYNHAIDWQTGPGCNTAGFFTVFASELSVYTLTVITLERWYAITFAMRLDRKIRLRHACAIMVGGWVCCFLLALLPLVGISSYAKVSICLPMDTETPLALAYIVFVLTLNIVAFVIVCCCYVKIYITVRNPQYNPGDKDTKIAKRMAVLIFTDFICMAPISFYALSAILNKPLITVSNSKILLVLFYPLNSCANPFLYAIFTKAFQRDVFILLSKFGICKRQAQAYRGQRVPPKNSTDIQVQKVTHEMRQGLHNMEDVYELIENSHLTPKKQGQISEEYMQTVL
Outline: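 Cell line HEK293 with TSHR; density 800/well. Exposure 30 min RT. Readout HTRF cAMP (cAMP-d2/anti-cAMP-cryptate), 1 h RT before reading.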

[2] = qHTS assay to identify small molecule agonists of the hypoxia (HIF-1) signaling pathway - cell viability counter screen (AID 1224844; calls by dose curve; note: nearly all actives have a fitted effect of over 50% in size; note: potency is the fitted concentration of half-maximal effect)
Outline: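 Luminescent ATP content (CellTiter-Glo, 30 min, room temperature) served as the viability measure in HRE-bla ME-180 cells exposed to compounds for 17 hrs in low-serum medium (0.5% dialyzed FBS).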

[3] = qHTS assay to identify small molecule agonists of H2AX (AID 1224845; active = well fitted activation curve with a large enough effect in the signal ratio in the repeat runs, not every such curve was filed as active; the % refers to the signal ratio)
Outline: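 Wild-type CHO-K1 cells plated overnight, then exposed 3 hr at 37C to compounds at 15 concentrations (0.76% DMSO). Lysed, then HTRF anti-pH2AX(S139)-cryptate/anti-H2AX-d2 detection after 24 hr at room temperature; emissions 665 and 620 nm.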

[4] = qHTS assay to identify small molecule agonists of H2AX - cell viability counter screen (AID 1224847; calls by dose curve; note: nearly all actives have a fitted effect of over 30% in size; note: potency is the fitted concentration of half-maximal effect)
Outline: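 Counter-screen for viability: CellTiter-Glo ATP luminescence read after 3 h compound treatment (15-point titration, 0.76% DMSO final) of CHO-K1 cells at 37C, with 30 min room-temperature reagent incubation.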

[5] = qHTS assay to identify small molecule antagonists of the estrogen related receptor (ERR) signaling pathway from Tox21 library (AID 1224848); note: nearly all actives have a fitted effect of over 50% in size; note: potency is the fitted concentration of half-maximal effect
Outline: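 Screening used an ERR reporter line supplied by NTP, exposed for 18 h at 37 C to library compounds delivered in DMSO. Signal was luciferase luminescence developed with ONE-Glo at room temperature for 30 min.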

[6] = qHTS assay to identify small molecule agonists of the estrogen related receptor (ERR) signaling pathway from Tox21 library (AID 1224849; calls by dose curve; note: nearly all actives have a fitted effect of over 15% in size); details: ERR reporter cell line, ONE-Glo luciferase, 18 h; at 92.4 µM (top of the series) unless noted
Outline: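 We plated ERR reporter cells, waited 6 h, added compounds in DMSO by pin tool and incubated them 18 h at 37 C. ONE-Glo was then added and luminescence read after 30 min.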

[7] = qHTS RealTime-Glo MT Cell Viability Assay in HepG2 cells - 24 hour (AID 1224867); note: nearly all actives have a fitted effect of over 50% in size; note: potency is the fitted concentration of half-maximal effect
Outline: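 HepG2 suspension premixed with RealTime-Glo reagents is plated at 600 cells per well and left 5 h at 37 C/5% CO2. Compounds in DMSO then go in, and bioluminescence reflecting viable cell number is recorded over 40 h.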

[8] = qHTS RealTime-Glo MT Cell Viability Assay in HEK293 cells - 32 hour (AID 1224868); note: nearly all actives have a fitted effect of over 50% in size; note: potency is the fitted concentration of half-maximal effect
Outline: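 Reads taken at 0, 8, 16, 24, 32 and 40 h from the same wells. HEK293 cells (600/well) carried RealTime-Glo reagents from seeding, with compound added after a 5 h settle at 37 C.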

[9] = A CellTox Green Cytotoxicity Assay to monitor cytotoxicity in HEK293 cells - 0 hour (AID 1224869); note: nearly all actives have a fitted effect of over 50% in size
Outline: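 Each value comes from one timepoint of a single continuous run in which HEK293 cells with CellTox Green were exposed to compound for up to 40 h at 37 C, dye fluorescence rising with cell death.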

[10] = qHTS assay to identify small molecule agonists of the hypoxia (HIF-1) signaling pathway (AID 1224846; active = well fitted activation curve with a large enough effect in the signal ratio in the repeat runs, not every such curve was filed as active; the % refers to the signal ratio)
Outline: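 Measured by blue/green FRET after loading CCF4-AM: beta-lactamase expressed from a hypoxia response element in ME-180 cells. Test agents were delivered in DMSO and left 17 hrs; cells had been plated 5 hrs earlier in low-serum (0.5% dialyzed FBS) medium.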
% is set by controls: 0 for no effect and ±100 for the full control effect.

S=C=NCc1ccccc1
inactive: Potency [1] | Potency [2] | Potency [3] | Potency [4] | Potency [5] | activity change, positive = activation [6] -18.1% | Potency [7] | Potency [9]
active: Potency [8] 44.1 µM

C=CCN1CC[C@]23c4c5ccc(O)c4O[C@H]2C(=O)CC[C@@]3(O)[C@H]1C5
inactive: Potency [1] | Potency [2] | Potency [3] | Potency [4] | Potency [5] | activity change, positive = activation [6] -6.24% [at 42.5 µM] | Potency [7] | Potency [8] | Potency [9]

CC(C)(C)c1cc([N+](=O)[O-])cc([N+](=O)[O-])c1O
inactive: Potency [1] | Potency [2] | Potency [3] | outcome [10] | Potency [4] | Potency [7] | Potency [9]

O=NN1CCCCCC1
inactive: Potency [1] | Potency [2] | Potency [3] | outcome [10] | Potency [4] | Potency [7] | Potency [8] | Potency [9]

O=C(CBr)Nc1ccc(Cl)cc1C(=O)c1ccccc1F
inactive: Potency [1] | Potency [2] | Potency [3] | Potency [4] | Potency [5] | activity change, positive = activation [6] -13.3% [at 42.5 µM] | Potency [7] | Potency [8] | Potency [9]

CNP(=O)(OC)Oc1ccc(C(C)(C)C)cc1Cl (centres undefined)
inactive: Potency [1] | Potency [2] | Potency [3] | outcome [10] | activity change, positive = activation [6] -37.4% | Potency [7] | Potency [9]
active: Potency [5] 48.6 µM

CCCCc1c(C)nc(NCC)nc1OS(=O)(=O)N(C)C
active: Potency [5] 30.6 µM | Potency [8] 11 µM
inactive: Potency [1] | Potency [2] | Potency [3] | outcome [10] | activity change, positive = activation [6] -48.3% | Potency [7] | Potency [9]

CCOc1nc(F)cc2nc(S(=O)(=O)Nc3c(Cl)cccc3Cl)nn12
inactive: Potency [1] | Potency [2] | Potency [3] | outcome [10] | Potency [7] | Potency [8] | Potency [9]

C(=NC1CCCCC1)=NC1CCCCC1
inactive: Potency [1] | Potency [2] | Potency [3] | activity change, positive = activation [6] -50.9% and -60.1% | Potency [9]
active: Potency [4] 25.5 µM and 14.2 µM | Potency [5] 13.7 µM | Potency [7] 13.9 µM and 12.3 µM | Potency [8] 22 µM and 21.9 µM

BrCCCCBr
inactive: Potency [1] | Potency [2] | Potency [3] | outcome [10] | Potency [4] | Potency [7] | Potency [8] | Potency [9]

CC(C)N(CCC(C(N)=O)(c1ccccc1)c1ccccn1)C(C)C (centres undefined)
inactive: Potency [1] | Potency [2] | Potency [3] | Potency [4] | Potency [5] | activity change, positive = activation [6] 2.39% [at 42.5 µM] | Potency [7] | Potency [8] | Potency [9]

O=C(O)C(F)(F)C(F)(F)C(F)(F)C(F)(F)C(F)(F)C(F)(F)C(F)(F)C(F)(F)C(F)(F)F
active: Potency [2] 13.8 µM
inactive: Potency [1] | Potency [3] | Potency [4] | Potency [5] | activity change, positive = activation [6] 3.44% | Potency [7] | Potency [8] | Potency [9]

Nc1ccc([N+](=O)[O-])cc1[N+](=O)[O-]
inactive: Potency [1] | Potency [2] | Potency [3] | outcome [10] | Potency [7] | Potency [9]

COP(=S)(OC)Oc1cc(Cl)c(I)cc1Cl
inactive: Potency [1] | Potency [2] | Potency [3] | outcome [10] | Potency [7] | Potency [8] | Potency [9]

CCOP(O)OCC
inactive: Potency [1] | Potency [2] | Potency [3] | outcome [10] | Potency [7] | Potency [8] | Potency [9]

NC(=O)C(Cl)(Cl)Cl
inactive: Potency [1] | Potency [2] | Potency [3] | outcome [10] | Potency [4] | Potency [7] | Potency [8] | Potency [9]

Brc1ccccc1
inactive: Potency [1] | Potency [2] | Potency [3] | outcome [10] | Potency [4] | Potency [7] | Potency [8] | Potency [9]

CCOC(=O)CBr
inactive: Potency [1] | Potency [2] | Potency [3] | outcome [10] | Potency [4] | Potency [7] | Potency [9]
